# Experimental data as given in PubChem BioAssay AID1159580 (chemical genetic matrix, 2015).
# Hit rate of the full screen: of about 5,500 compounds, about 2,000 (36%) were called active. About 18% were inconclusive and are not listed. The list shows a part of the results. A number with no mark means an inactive call. No stated cut-off is given here; in the data, active means normalized growth mostly below about 0.91 (no sharp cut-off); inconclusive means no clear call, values can overlap the other calls; inactive means mostly above about 0.92.
# Test: chemical genetic growth profiling, strain panel (AID 1159580);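 further: tested at 20 µM; growth read once vehicle control cultures reached saturation at 30 °C; 1 = growth at the plate median or of vehicle wells; lower values mean less growth of the strain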
# Details: S. cerevisiae deletion strains, growth OD
compound,measurement,setting,value
C/C(Cc1nnn(-c2cc(C)on2)n1)=N/OC(=O)Nc1ccc(Cl)cc1,normalized growth,"locus YAR019C, strain CDC15, active compounds read low",0.989
same,normalized growth,"locus YBL105C, strain PKC1, active compounds read low",0.978
same,normalized growth,"locus YBR135W, strain CKS1, active compounds read low",0.988
same,normalized growth,"locus YBR136W, strain MEC1, active compounds read low",0.985
same,normalized growth,"locus YBR160W, strain CDC28, active compounds read low",0.993
same,normalized growth,"locus YDL017W, strain CDC7, active compounds read low",0.974
same,normalized growth,"locus YDL028C, strain MPS1, active compounds read low",0.989
same,normalized growth,"locus YDL101C, strain DUN1, active compounds read low",1
same,normalized growth,"locus YDL108W, strain KIN28, active compounds read low",0.982
same,normalized growth,"locus YDL132W, strain cdc53, active compounds read low",0.975
same,normalized growth,"locus YDL214C, strain PRR2, active compounds read low",0.956
same,normalized growth,"locus YDR052C, strain DBF4, active compounds read low",0.988
same,normalized growth,"locus YDR054C, strain cdc34, active compounds read low",0.975
same,normalized growth,"locus YDR226W, strain ADK1, active compounds read low",0.97
same,normalized growth,"locus YDR477W, strain SNF1, active compounds read low",0.899
same,normalized growth,"locus YER123W, strain YCK3, active compounds read low",0.954
same,normalized growth,"locus YER133W, strain GLC7, active compounds read low",0.95
same,normalized growth,"locus YFL009W, strain cdc4, active compounds read low",0.98
same,normalized growth,"locus YFL029C, strain CAK1, active compounds read low",0.992
same,normalized growth,"locus YFR003C, strain YPI1, active compounds read low",0.979
same,normalized growth,"locus YFR019W, strain FAB1, active compounds read low",0.989
same,normalized growth,"locus YFR028C, strain CDC14, active compounds read low",0.975
same,normalized growth,"locus YGR040W, strain KSS1, active compounds read low",0.941
same,normalized growth,"locus YGR052W, strain FMP48, active compounds read low",0.971
same,normalized growth,"locus YGR092W, strain DBF2, active compounds read low",0.877
same,normalized growth,"locus YHR030C, strain SLT2, active compounds read low",0.733 (active)
same,normalized growth,"locus YHR079C, strain IRE1, active compounds read low",0.754
same,normalized growth,"locus YHR082C, strain KSP1, active compounds read low",1.05
same,normalized growth,"locus YHR205W, strain SCH9, active compounds read low",0.787
same,normalized growth,"locus YIL147C, strain SLN1, active compounds read low",0.973
same,normalized growth,"locus YJL095W, strain BCK1, active compounds read low",0.793
same,normalized growth,"locus YJL128C, strain PBS2, active compounds read low",0.921
same,normalized growth,"locus YJL157C, strain FAR1, active compounds read low",0.956
same,normalized growth,"locus YJR016C, strain ILV3, active compounds read low",0.977
same,normalized growth,"locus YJR066W, strain TOR1 (second series), active compounds read low",0.6 (active)
same,normalized growth,"locus YJR066W, strain TOR1, active compounds read low",0.992
same,normalized growth,"locus YKL048C, strain ELM1, active compounds read low",0.994
same,normalized growth,"locus YKL067W, strain YNK1, active compounds read low",0.946
same,normalized growth,"locus YKL101W, strain HSL1, active compounds read low",0.929
same,normalized growth,"locus YKL193C, strain SDS22, active compounds read low",0.977
same,normalized growth,"locus YKL203C, strain TOR2, active compounds read low",1.03
same,normalized growth,"locus YLR113W, strain HOG1, active compounds read low",0.826 (active)
same,normalized growth,"locus YLR133W, strain CKI1, active compounds read low",0.96
same,normalized growth,"locus YLR403W, strain SFP1, active compounds read low",0.933
same,normalized growth,"locus YML070W, strain DAK1, active compounds read low",0.944
same,normalized growth,"locus YMR001C, strain CDC5, active compounds read low",0.983
same,normalized growth,"locus YMR205C, strain PFK2 (second series), active compounds read low",0.936
same,normalized growth,"locus YMR277W, strain FCP1, active compounds read low",0.978
same,normalized growth,"locus YNL006W, strain LST8, active compounds read low",0.98
same,normalized growth,"locus YNL020C, strain ARK1, active compounds read low",0.923
same,normalized growth,"locus YNL161W, strain CBK1, active compounds read low",0.973
same,normalized growth,"locus YNL183C, strain NPR1, active compounds read low",0.977
same,normalized growth,"locus YNL207W, strain RIO2, active compounds read low",0.981
same,normalized growth,"locus YNL222W, strain SSU72, active compounds read low",0.993
same,normalized growth,"locus YNL307C, strain MCK1 (second series), active compounds read low",0.907
same,normalized growth,"locus YOL078W, strain AVO1, active compounds read low",0.986
same,normalized growth,"locus YOL136C, strain PFK27, active compounds read low",0.946
same,normalized growth,"locus YOR061W, strain CKA2, active compounds read low",0.988
same,normalized growth,"locus YOR119C, strain RIO1, active compounds read low",1.01
same,normalized growth,"locus YOR231W, strain MKK1, active compounds read low",0.954
same,normalized growth,"locus YOR329C, strain SCD5, active compounds read low",0.982
same,normalized growth,"locus YPL031C, strain PHO85, active compounds read low",0.924
same,normalized growth,"locus YPL153C, strain RAD53, active compounds read low",0.953
same,normalized growth,"locus YPL204W, strain HRR25, active compounds read low",0.954
same,normalized growth,"locus YPL209C, strain IPL1, active compounds read low",0.985
same,normalized growth,"locus YPL256C, strain CLN2, active compounds read low",0.86
same,normalized growth,"locus YPR025C, strain CCL1, active compounds read low",0.991
same,normalized growth,"locus YPR106W, strain ISR1, active compounds read low",0.98
same,normalized growth,"locus YPR111W, strain DBF20, active compounds read low",0.975
same,normalized growth,"strain NNK1, active compounds read low",0.967
same,normalized growth,"strain TSCII, active compounds read low",0.98
